This note sets out measurements from PubChem BioAssay (Tox21).

Results filed as inconclusive are left out. A call without a number means that no potency is given here. Activity calls are given as the source filed them. Calls come from the whole dose curve; as a rule, active = well fitted inhibition curve with a large enough effect in the signal ratio in the repeat runs (not every such curve was filed as active); inconclusive = weak or mixed curves, or effect the other way; inactive = no such curve, though single readings can be large or run the other way; the % refers to the signal ratio.
Potency is the fitted concentration of half-maximal effect.

Sequence of Vitamin D3 receptor (Homo sapiens) (P11473 whole entry, looked up): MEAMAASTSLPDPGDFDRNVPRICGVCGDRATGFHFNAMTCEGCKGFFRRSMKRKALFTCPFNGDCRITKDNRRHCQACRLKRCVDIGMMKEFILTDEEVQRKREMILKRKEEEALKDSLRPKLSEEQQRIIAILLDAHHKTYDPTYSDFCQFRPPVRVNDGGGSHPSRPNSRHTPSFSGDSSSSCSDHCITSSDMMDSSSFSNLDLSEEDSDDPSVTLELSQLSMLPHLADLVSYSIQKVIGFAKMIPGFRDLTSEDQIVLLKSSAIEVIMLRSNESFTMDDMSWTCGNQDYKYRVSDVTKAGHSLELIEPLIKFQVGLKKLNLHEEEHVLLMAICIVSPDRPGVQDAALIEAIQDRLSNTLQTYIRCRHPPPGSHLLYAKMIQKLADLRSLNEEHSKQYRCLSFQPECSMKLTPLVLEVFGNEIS

In the experiment the target is Vitamin D3 receptor (Homo sapiens) (UniProt P11473). Nature of the experiment: qHTS assay to identify small molecule antagonists of the vitamin D receptor (VDR) signaling pathway (AID 743223). Particulars: VDR-UAS-bla HEK293T, beta-lactamase FRET ratio, 16 h; series mostly up to 61 µM. The text has this:
U.S. Tox21 Program National Center for Advancing Translational Sciences [NCATS] NIH Chemical Genomics Center [NCGC] U.S. Environmental Protection Agency [EPA] National Institutes of Environmental Health Sciences [NIEHS] National Toxicology Program [NTP] U.S. Food and Drug Administration [FDA] Tox21 Assay Overview: The vitamin D receptor (VDR), a member of nuclear hormone receptor superfamily, plays a critical role in calcium homeostasis and bone metabolism. It is also involved in cell differentiation and growth, and thrombogenicity.
Tox21 Assay Protocol Summary: VDR-bla cells were dispensed at 2,000 cells/5 uL of assay medium per well into black wall/clear-bottom 1536-well plates using a Multidrop Combi (Thermo Fisher Scientific, Waltham, MA) dispenser. After the assay plates were incubated at a 37C and 5% CO2 for 4 h, 23 nL of compounds dissolved in DMSO, positive controls or DMSO only was transferred to the assay plate by a Pintool station (Kalypsys, San Diego, CA), followed by addition of 1 uL of 1alpha, 25-Dihydroxy Vitamin D3 (3 nM, final concentration in the wells) using a Bioraptr Flying Reagent Dispenser (FRD) workstation (Beckman Coulter, Indianapolis, IN). The plates were incubated at 37C and 5% CO2 for 16 h, and then 1 uL of LiveBLAzerTM B/G FRET substrate was added using a Bioraptr FRD. The plates were incubated at room temperature for 2 h and fluorescence intensity was measured by an Envision plate reader (PerkinElmer, Shelton, CT).
Regarding `COC(=O)N(C(=O)N1CO[C@@]2(C(=O)OC)Cc3cc(Cl)ccc3C2=N1)c1ccc(OC(F)(F)F)cc1`, the Potency result is “inactive”.
On to `C[C@]12Cc3nonc3C[C@@H]1CC[C@@H]1[C@@H]2CC[C@@]2(C)[C@H]1CC[C@]2(C)O`, for which the Potency entry was “inactive”.
With `O=C(O)C1C2CCC(O2)C1C(=O)O` (stereo not given), the Potency result was “inactive”.
For the compound `Oc1ccc(C(c2ccc(O)cc2)(C(F)(F)F)C(F)(F)F)cc1`, the Potency result was “inactive”.
Take `O=C1c2ccccc2C(=O)C1C(=O)C(c1ccccc1)c1ccc(Cl)cc1` (stereo not given): the Potency entry is “inactive”.
As to `C[C@@H]1CC[C@@]2(OC1)O[C@H]1[C@@H](O)[C@H]3[C@@H]4CC[C@H]5C[C@@H](O[C@@H]6O[C@H](CO)[C@H](O[C@@H]7O[C@H](CO)[C@@H](O)[C@H](O[C@@H]8OC[C@@H](O)[C@H](O)[C@H]8O)[C@H]7O[C@@H]7O[C@H](CO)[C@@H](O)[C@H](O[C@@H]8O[C@H](CO)[C@@H](O)[C@H](O)[C@H]8O)[C@H]7O)[C@H](O)[C@H]6O)[C@H](O)C[C@]5(C)[C@H]4CC[C@]3(C)[C@H]1[C@@H]2C`, the Potency is 32.8 µM (active).
For `C1CCC2CCCCC2C1` (stereo not given) the value was “inactive”.
For `CCCCCCCCCBr`, the Potency result is “inactive”.
Consider `O=C1NCN(c2ccccc2)C12CCN(CC1COc3ccccc3O1)CC2` (stereo not given), for which the Potency entry was “inactive”.
Turning to `Nc1ccccc1C(=O)Oc1ccc2ccccc2c1`, the Potency result is “inactive”.
For `CC(=O)c1cc(C(C)(C)C)cc2c1CCC2(C)C` the value was “inactive”.
As for `Cc1cc(C)cc(OP(=O)(Oc2cc(C)cc(C)c2)Oc2cc(C)cc(C)c2)c1`, the Potency entry is “inactive”.
For `N#C/C=C/C#N`, the Potency result is “inactive”.
With `Clc1ccc(C(c2ccc(Cl)cc2)C(Cl)(Cl)Cl)cc1`, the Potency result is “inactive”.
With `O=C(CCCN1CCC2(CC1)C(=O)NCN2c1ccccc1)c1ccc(F)cc1`, the Potency entry was “inactive”.
As for `COc1ccc(OC)c(CC(C)N)c1` (stereo not given), the Potency entry is “inactive”.
In the case of `CN(C)c1ccc(N=Nc2ccccc2)cc1`, the Potency result was “inactive”.
As to `c1ccc2c(c1)OCC(C1=NCCN1)O2` (stereo not given), the Potency was 16.9 µM (active).
`CCCN(CCC)CCc1c[nH]c2ccccc12`: the Potency entry was “inactive”.
For `O=c1oc2ccccc2c(O)c1Cc1c(O)c2ccccc2oc1=O` the value was “inactive”; for `BrCBr`, “inactive”.
For `Cc1ccc(OP(=O)(Oc2ccccc2)Oc2ccccc2)cc1`, the Potency result was “inactive”.
As to `FC(F)(F)c1cccc(C2=CCN(CCc3ccc4ccccc4c3)CC2)c1`, the Potency result was “inactive”.
Take `OC(c1ccc(Cl)cc1)(c1ccc(Cl)cc1)C(Cl)(Cl)Cl`: the Potency result is “inactive”.
In the case of `CC(C)CCCCCOC(=O)c1ccccc1C(=O)OCCCCCC(C)C`, the Potency entry is “inactive”.
Take `CCCCCCCCCCCCCCC(Br)C(=O)O` (stereo not given): the Potency result was “inactive”.
For `Clc1ccc(C(Cl)(Cl)Cl)c(Cl)c1` the value was “inactive”; for `O=C(Nc1ccc2[nH]ccc2c1)c1cc2cc(F)ccc2n1Cc1cccc(F)c1`, 43.6 µM (active).
Turning to `CN(C)C(=S)S`, the Potency result was “inactive”.
`Oc1cc(Cl)c(Cl)c(Cl)c1`: the Potency entry was “inactive”.
As to `COc1ccc(N)cc1N`, the Potency entry was “inactive”.
Take `CN(C)CCc1c[nH]c2cccc(O)c12`: the Potency entry is “inactive”.
`N#CC(Cl)Cl`: the Potency entry is “inactive”.
As to `CCN(CC)c1c([N+](=O)[O-])cc(C(F)(F)F)c(N)c1[N+](=O)[O-]`, the Potency entry was “inactive”.
Regarding `CCCCCCCCCCCCBr`, the Potency result is “inactive”.
Take `CC1(C)CN=C(NN=C(/C=C/c2ccc(C(F)(F)F)cc2)/C=C/c2ccc(C(F)(F)F)cc2)NC1`: the Potency was 13.8 µM (active).
With `O=c1c(C2CC(c3ccc(-c4ccc(Br)cc4)cc3)Cc3ccccc32)c(O)sc2ccccc12` (stereo not given), the Potency entry was “inactive”.
Take `Cn1cc(C2=C(c3cn(C4CCN(Cc5ccccn5)CC4)c4ccccc34)C(=O)NC2=O)c2ccccc21`: the Potency result was “inactive”.
With `CNC(C)Cc1ccc2c(c1)OCO2` (stereo not given), the Potency entry is “inactive”.
Consider `COP(=S)(OC)Oc1cc(Cl)c(Br)cc1Cl`, for which the Potency result is “inactive”.
